Records with an inconclusive call do not appear. A number with no mark means an inactive call. Activity calls are given as the source filed them. Calls come from the whole dose curve.

We go through 33 molecules from PubChem BioAssay AID1479148 (National Center for Advancing Translational Sciences (NCATS), 2020).

The assay in a line: Confirmatory qHTS for inhibitors of SARS-S pseudo-typed particle cell entry. Particulars: SARS-S pseudotyped particle cell entry, reporter luminescence; series mostly up to 57.1 µM; activity change, negative = inhibition: at the top concentration.
Turning to `N#CC(c1ccc(Cl)cc1)c1c(Cl)cc(-n2ncc(=O)[nH]c2=O)cc1Cl` (stereo not drawn), the Potency was 19.2 µM (active).

For the molecule `COc1cc(N)c(Cl)cc1C(=O)NC1CCN(CCCOc2ccc(F)cc2)CC1OC` (stereo not drawn), the “activity change, negative = inhibition” value is -27%.

On to `CCCCCCCCCCCCCC[n+]1ccc(C)cc1`, for which the Potency was 3.83 µM (active). Same read-out and setting: the figure for `CN1CCC(=C2c3ccccc3CCc3sccc32)CC1` is 27.1 µM (active); for `Cc1ccc(NC(=O)c2ccc(CN3CCN(C)CC3)cc2)cc1Nc1nccc(-c2cccnc2)n1` it is 30.4 µM (active). With `O=C(O)c1cc(O)c2c(c1)[C@H]([C@H]1c3cc(C(=O)O)cc(O)c3C(=O)c3c(O[C@@H]4O[C@H](CO)[C@@H](O)[C@H](O)[C@H]4O)cccc31)c1cccc(O[C@@H]3O[C@H](CO)[C@@H](O)[C@H](O)[C@H]3O)c1C2=O`, the “activity change, negative = inhibition” value was -58.3% [at 33 µM]. In the case of `Cc1c(N)nc(C(CC(N)=O)NCC(N)C(N)=O)nc1C(=O)NC(C(=O)NC(C)C(O)C(C)C(=O)NC(C(=O)NCCc1nc(-c2nc(C(=O)NCCCN[C@@H](C)c3ccccc3)cs2)cs1)C(C)O)C(O[C@@H]1O[C@@H](CO)[C@@H](O)[C@H](O)[C@@H]1O[C@H]1O[C@H](CO)[C@@H](O)[C@H](OC(N)=O)[C@@H]1O)c1cnc[nH]1` (stereo partly drawn), the Potency is 0.857 µM (active).

Take `COC(=O)C[C@](O)(CCCC(C)(C)O)C(=O)O[C@@H]1C(OC)=C[C@]23CCCN2CCc2cc4c(cc2[C@H]13)OCO4`: the Potency was 1.52 µM (active).

With `CC(C)(C)NC(=O)[C@H]1CC[C@H]2[C@@H]3CC[C@H]4NC(=O)C=C[C@]4(C)[C@H]3CC[C@]12C`, the “activity change, negative = inhibition” value is -41.9%. As for `CO[C@@]12[C@H](COC(N)=O)C3=C(C(=O)C(C)=C(N)C3=O)N1C[C@@H]1N[C@@H]12`, the Potency was 6.07 µM (active). In the case of `C[C@]12CC[C@H](O)C[C@H]1CCC1C2CC[C@]2(C)[C@@H](c3ccc(=O)oc3)C[C@H]3O[C@]132` (stereo partly drawn), the Potency was 5.41 µM (active).

For `CCN(CC)Cc1cc(Nc2ccnc3cc(Cl)ccc23)ccc1O`, the Potency was 8.57 µM (active).

`COc1cc2c(cc1Cc1cccc(Cl)c1F)c(=O)c(C(=O)O)cn2[C@H](CO)C(C)C`: the Potency is 0.0607 µM (active).

As to `CN(C)[C@@H](CCOc1cccc2ccccc12)c1ccccc1`, the Potency was 6.81 µM (active). Still for that read-out and setting: the figure for `CCCCCCCCCCCC[n+]1ccc2ccccc2c1` is 3.83 µM (active); for `CC(C)(C)C(=O)OCOP(=O)(COCCn1cnc2c(N)ncnc21)OCOC(=O)C(C)(C)C` it is 0.0383 µM (active); for `CC[C@@]1(O)C(=O)OCc2c1cc1n(c2=O)Cc2cc3c(CN(C)C)c(O)ccc3nc2-1` it is 0.764 µM (active). The same measure, in the same setting: the result for `CCN1CCN(Cc2ccc(Nc3ncc(F)c(-c4cc(F)c5nc(C)n(C(C)C)c5c4)n3)nc2)CC1` reads 0.961 µM (active). In the case of `C[C@@H]1CCO[C@H]2Cn3cc(C(=O)NCc4ccc(F)cc4F)c(=O)c(O)c3C(=O)N12`, the Potency is 0.0096 µM (active). The same measure, in the same setting: the figure for `CNC(=O)c1cc(Oc2ccc(NC(=O)Nc3ccc(Cl)c(C(F)(F)F)c3)c(F)c2)ccn1` is 8.57 µM (active); for `O=C1CCc2ccc(OCCCCN3CCN(c4cccc(Cl)c4Cl)CC3)cc2N1` it is 19.2 µM (active). On the same count and under the same terms, the figure for `C[n+]1c2cc(N)ccc2cc2ccc(N)cc21` (tested in a mixture with another compound) is 6.81 µM (active). On to `CCc1c2c(nc3ccc(OC(=O)N4CCC(N5CCCCC5)CC4)cc13)-c1cc3c(c(=O)n1C2)COC(=O)[C@]3(O)CC`, for which the “activity change, negative = inhibition” value is -64%.

Consider `CC(=O)Oc1ccccc1C(=O)Nc1ncc([N+](=O)[O-])s1`, for which the Potency was 12.1 µM (active). On the same count and under the same terms, the result for `CN(C)CC/C=C1\c2ccccc2Sc2ccc(Cl)cc21` reads 21.5 µM (active); that for `COc1cccc2c1C(=O)c1c(O)c3c(c(O)c1C2=O)C[C@@](O)(C(=O)CO)C[C@@H]3O[C@H]1C[C@H](N)[C@H](OC2CCCCO2)[C@H](C)O1` (stereo partly drawn), 7.64 µM (active); that for `O=C1c2c(O)ccc(O)c2C(=O)c2c(NCCNCCO)ccc(NCCNCCO)c21`, 0.121 µM (active). Still for that read-out and setting: the result for `COc1ccc2cc1Oc1ccc(cc1)C[C@H]1c3c(cc4c(c3Oc3cc5c(cc3OC)CCN(C)[C@@H]5C2)OCO4)CCN1C` reads 2.15 µM (active); that for `CN1CCC(=C2c3ccccc3C=Cc3ccccc32)CC1`, 27.1 µM (active). The same measure, in the same setting: the result for `CC(C)OC(=O)[C@H](C)N[P@](=O)(CO[C@H](C)Cn1cnc2c(N)ncnc21)Oc1ccccc1` reads 0.171 µM (active); that for `CN[C@H]1CC[C@@H](c2ccc(Cl)c(Cl)c2)c2ccccc21`, 19.2 µM (active). In the case of `COc1cc(NS(C)(=O)=O)ccc1Nc1c2ccccc2nc2ccccc12`, the Potency was 0.961 µM (active). Still for that read-out and setting: the result for `c1ccc2c(c1)Sc1ccccc1N2CC1CN2CCC1CC2` (stereo not drawn) reads 27.1 µM (active).
